# From the supplement of paper PMC13380429
# System: Vero E6 infected with SARS-CoV-2
# Experiment: morphology score (similarity to uninfected cells); higher = more like uninfected cells
# Conditions: 24 h
row,Structure (SMILES),morphology score
1,N=C(N)NCCC[C@@H](N)C(=O)N[C@@H](CCCNC(=N)N)C(=O)N1CCC[C@H]1C(=O)N1C[C@H](O)C[C@H]1C(=O)NCC(=O)N[C@@H](Cc1cccs1)C(=O)N[C@@H](CO)C(=O)N1Cc2ccccc2C[C@@H]1C(=O)N1[C@H](C(=O)N[C@@H](CCCNC(=N)N)C(=O)O)C[C@@H]2CCCC[C@@H]21 [icatibant-acetate] (10 µM),0.105
2,O=S(=O)(O)Oc1ccc(C(c2ccc(OS(=O)(=O)O)cc2)c2ccccn2)cc1 [sodium-picosulfate] (10 µM),0.154
3,CNC[C@H](O)c1cccc(O)c1 [phenylephrine] (10 µM),-0.0115
4,NCc1cc(O)no1 [muscimol] (10 µM),-0.00274
5,c1ccc2c(Oc3nc(Nc4ccc(N5CCOCC5)cc4)c4ncn(C5CCCCC5)c4n3)cccc2c1 [purmorphamine] (10 µM),-0.227
6,Nc1nc(N)nc(-c2cc(Cl)ccc2Cl)n1 [irsogladine] (10 µM),0.168
7,COc1ccc(S(=O)(=O)Nc2c(C)cc(C)cc2C)cc1 (10 µM),0.217
8,Cc1ccnc2c1NC(=O)c1cccnc1N2C1CC1 [nevirapine] (10 µM),0.173
9,CN(C)CC[C@@](O)(c1ccccc1)c1ccccc1Cl [clofedanol] (10 µM),-0.0705
10,CC(=O)OC/C=C(C)/C=C/C=C(C)/C=C/C1=C(C)CCCC1(C)C [retinyl-acetate] (10 µM),-0.227
11,CCOC(=O)C1=C(C)NC(C)=C(C(=O)OC)C1c1cccc(Cl)c1Cl (stereo not given) [felodipine] (10 µM),0.224
12,C=C[C@H]1CN2CC[C@H]1C[C@@H]2[C@@H](O)c1ccnc2ccc(OC)cc12 [quinidine] (10 µM),0.155
13,Cc1cc(N2CCOCC2)ccc1Nc1nc(NC2CCCCC2)c2nc[nH]c2n1 (10 µM),-0.0587
14,O=C1c2c(O)cccc2Cc2cccc(O)c21 [anthralin] (10 µM),-0.0665
15,C=CC(=O)Nc1cccc(Oc2nc(Nc3ccc(N4CCN(C)CC4)cc3)nc3ccsc23)c1 [olmutinib] (0.833333 µM),-0.0965
16,C[C@@H](c1ccc2nccn2c1)n1nnc2ncc(-c3cnn(C)c3)nc21 [savolitinib] (10 µM),-0.18
17,Nc1ccncc1 [dalfampridine] (10 µM),0.0807
18,Cc1ccc(Sc2cncc3sc(C(N)=O)cc23)cc1 (10 µM),-0.153
19,O=C(O)[C@H](O)[C@@H](O)[C@H](O[C@@H]1O[C@H](CO)[C@H](O)[C@H](O)[C@H]1O)[C@H](O)CO [maltobionic-acid] (10 µM),0.138
20,CC(=O)N(C)c1cccc(-c2ccnc3c(C(=O)c4cccs4)cnn23)c1 [indiplon] (10 µM),-0.213

row,Structure (SMILES),morphology score
1,O=C(Nc1ccccc1Br)N[C@@H]1CCN(c2ccc(C(F)(F)F)cn2)C1 (10 µM),0.0714
2,Nc1cc(C(F)(F)F)c(-c2nc(N3CCOCC3)nc(N3CCOCC3)n2)cn1 (10 µM),0.0308
3,O=C1N[C@@H]2[C@@H](O)[C@@H](O)[C@H](O)[C@@H](CO)N2C1=O [kifunensine] (10 µM),0.19
4,Nc1ccn([C@H]2C[C@H](O)[C@@H](CO)O2)c(=O)n1 [torcitabine] (10 µM),-0.00729
5,"CC(=O)N1CC[N+](C)(C)CC1 [4-acetyl-1,1-dimethylpiperazinium] (10 µM)",0.103
6,Cc1n[nH]c2ccc(-c3cncc(OC[C@@H](N)Cc4ccccc4)c3)cc12 (10 µM),0.111
7,Cc1ccc(O)c([C@H](CCN(C(C)C)C(C)C)c2ccccc2)c1 [tolterodine] (10 µM),0.35
8,OCc1cc([C@@H](O)CNCCCCCCOCCOCc2c(Cl)cccc2Cl)ccc1O [vilanterol] (10 µM),0.0228
9,C[C@@]1(O)[C@H](O)[C@@H](CO)O[C@H]1n1cnc2c(NC3CCCC3)nc(Cl)nc21 (10 µM),0.0826
10,Cc1c(N)nc([C@H](CC(N)=O)NC[C@H](N)C(N)=O)nc1C(=O)N[C@H](C(=O)N[C@H](C)[C@@H](O)[C@H](C)C(=O)N[C@H](C(=O)NCCc1nc(-c2nc(C(=O)NCCC[S+](C)C)cs2)cs1)[C@@H](C)O)[C@@H](OC1OC(CO)C(O)C(O)C1OC1OC(CO)C(O)C(OC(N)=O)C1O)c1cnc[nH]1 (stereo not given in full) [bleomycin] (10 µM),0.0285
11,CN(c1nccc(=O)[nH]1)C1CCN(c2nc3ccccc3n2Cc2ccc(F)cc2)CC1 [mizolastine] (10 µM),0.211
12,Clc1ccc(C(Cn2ccnc2)OCc2ccc(Sc3ccccc3)cc2)c(Cl)c1 (stereo not given) [fenticonazole] (10 µM),-0.0119
13,CC/C(=C(/CC)c1ccc(O)cc1)c1ccc(O)cc1 [diethylstilbestrol] (10 µM),-0.0992
14,O=[N+]([O-])c1cnc(Sc2nnc(O)n2-c2ccc3c(c2)OCCO3)s1 (0.833333 µM),0.392
15,O=S(=O)(c1cccc2cnccc12)N1CCCNCC1 [fasudil] (10 µM),0.474
16,CCN(Cc1ccc(Cl)nc1)/C(=C/[N+](=O)[O-])NC [nitenpyram] (10 µM),0.0591
17,CN1C(=O)CCS(=O)(=O)C1c1ccc(Cl)cc1 (stereo not given) [chlormezanone] (10 µM),-0.0968
18,C[C@]1(Cn2ccnn2)[C@H](C(=O)O)N2C(=O)C[C@H]2S1(=O)=O [tazobactam] (10 µM),0.0668
19,O=C(Nc1cccnc1)N1CCC(Cc2cccc(Oc3ccc(C(F)(F)F)cn3)c2)CC1 (0.833333 µM),0.191
20,NC(=O)c1cc([N+](=O)[O-])cc([N+](=O)[O-])c1 [nitromide] (10 µM),0.265
